We go through 100 compounds from PubChem BioAssay AID757 (NMMLSC, 2007).

Hit rate of the full screen: of about 190,000 compounds, about 520 (0.27%) were called active. About 2% were inconclusive and are not listed. Many of the other results were omitted from the sample, so actives are more common in it than they were. A number with no mark means an inactive call.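 How the source made its calls: active means GTP binding activity at least 20 points away from the 100% control level, either lower or higher; inconclusive means compound flagged as likely green fluorescent, judged across all proteins; inactive means the rest.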

The target in this test is Ras-related C3 botulinum toxin substrate 1 (Homo sapiens) (UniProt P63000). The test is described as follows: wildtype Rac1 GTP binding modulators, primary screen, biochemical, GST-Rac1 beads, flow cytometry, multiplex (AID 757). The conditions noted are these: fluorescent GTP binding, at 10 µM, actives lie on both sides, 0 = cold GTP competed, 100 = untreated. In general terms: In flow cytometry, cells or beads pass a laser one at a time.
For `O=S(=O)(c1cccc(C(F)(F)F)c1)N1CCN(c2cnccn2)CC1`, the GTP binding activity (% of control) is 99%.
As for `Cc1nc2ccc(NC(=S)N3CCC(C)CC3)cc2nc1C`, the GTP binding activity (% of control) was 100%.
On to `CCC1SC(CC)C(=O)N(CC(=O)NC2CCCCC2)C1=O` (stereo not given), for which the GTP binding activity (% of control) is 99%.
As to `Cc1ccc(Cl)cc1NC(=O)c1ccccn1`, the GTP binding activity (% of control) was 90%.
Take `COc1cccc(-c2ccc(SCC(=O)N3CCN(c4ccccc4)CC3)nn2)c1`: the GTP binding activity (% of control) is 92%.
On to `Cc1ccc(NC(=O)CSc2nnc(CNC(=O)c3ccccc3F)o2)cc1`, for which the GTP binding activity (% of control) was 92%.
On to `CCOC(=O)c1sc2nc(C)nc(Nc3ccc(OC)c(OC)c3)c2c1C`, for which the GTP binding activity (% of control) was 89%.
Under `O=C(Nc1cccnc1)c1ccc(Cl)c([N+](=O)[O-])c1` stands 98%; under `CC(C)OC(=O)Cn1nc(C(F)(F)F)c2c1CCCC2`, 93%.
As to `CCOc1ccc(N2CC(C(=O)NCCN3C(=O)S/C(=C\c4cccnc4)C3=O)CC2=O)cc1` (stereo not given), the GTP binding activity (% of control) is 95%.
Turning to `CN(C)/N=C/c1cn(-c2ccccc2)nc1-c1cccnc1`, the GTP binding activity (% of control) was 101%.
Regarding `COc1cccc(-n2c(=S)sc3c(=O)n(-c4ccccc4OC)c(SCC4OCCO4)nc32)c1`, the GTP binding activity (% of control) is 100%.
Take `COc1ccc(NC(=O)c2c(SC)nsc2SC)cc1`: the GTP binding activity (% of control) was 110%.
Take `COc1ccc(C)cc1-n1nnnc1SCc1nc2ccccc2c(=O)[nH]1`: the GTP binding activity (% of control) is 98%.
Regarding `CC(=O)c1ccc(N2CCN(S(=O)(=O)c3c(C)[nH]c(=O)[nH]c3=O)CC2)cc1`, the GTP binding activity (% of control) is 99%.
With `CCOc1ccc(-n2cnnn2)cc1S(=O)(=O)N1CCC(C)CC1C` (stereo not given) the figure was 97%.
For `Cc1c(CN2CCCCC2)c(O)n(CCO)c(=O)c1C#N`, the GTP binding activity (% of control) was 94%.
With `Cc1cccc(NC(=S)N2CCC(O)CC2)c1C` the figure was 100%.
Regarding `O=C(O)/C=C/c1cn(-c2ccccc2)nc1-c1cccs1`, the GTP binding activity (% of control) is 94%.
As to `Cc1cccc(NC(=O)c2cccc(C(F)(F)F)c2)c1`, the GTP binding activity (% of control) was 98%.
In the case of `O=C1c2oc3ccccc3c(=O)c2C(c2cccc(O)c2)N1c1ccccn1` (stereo not given), the GTP binding activity (% of control) was 106%.
`CCCCCc1nnc(NC(=O)c2ccc(=O)n(C)n2)s1`: the GTP binding activity (% of control) was 101%.
Consider `CC1(C)CN=C(N2CCN(c3ncnc4sc5c(c34)CCCC5)CC2)S1`, for which the GTP binding activity (% of control) was 99%.
Regarding `Cc1ccc(N(C(=O)Cc2cccs2)C(C(=O)NCC2CCCO2)c2ccncc2)cc1` (stereo not given), the GTP binding activity (% of control) is 108%.
With `COc1cccc(OCCCN2CCCCCC2)c1` the figure was 95%.
`Cc1noc(C)c1CCC(=O)O`: the GTP binding activity (% of control) was 97%.
Consider `CNC(=S)Nc1ccc([N+](=O)[O-])cc1`, for which the GTP binding activity (% of control) was 101%.
For `COc1cc(CNC2CCCC2)c(Br)cc1OCc1ccccc1`, the GTP binding activity (% of control) was 96%.
Turning to `CCN(CC)CCCNC(=O)Cn1cnc2sc(C)c(S(=O)(=O)N3CCN(c4ncccn4)CC3)c2c1=O`, the GTP binding activity (% of control) was 93%.
On to `COc1ccc(S(=O)(=O)N2CCOCC2)cc1C(=O)Nc1nc2ccccc2s1`, for which the GTP binding activity (% of control) was 75% (active).
`CCOC(=O)c1sc(NC(=O)c2cc(S(=O)(=O)N3CCOCC3)ccc2C)nc1C`: the GTP binding activity (% of control) was 102%.
Turning to `CCCCNC(=O)C1(c2ccc(OC)cc2)CCOCC1`, the GTP binding activity (% of control) was 108%.
With `Cc1cc(OCCCN2CCN(Cc3ccccc3)CC2)ccc1[N+](=O)[O-]` the figure was 85%.
Regarding `Cc1ccc(CSc2nc3[nH]ncc3c(=O)[nH]2)cc1`, the GTP binding activity (% of control) was 77% (active).
Turning to `O=S(=O)(Nc1ccccn1)c1cccc(S(=O)(=O)c2ccc(Cl)cc2)c1`, the GTP binding activity (% of control) is 97%.
With `CN1CCN(C(=O)CCc2ncc(C(F)(F)F)cc2Cl)CC1` the figure was 96%; with `Cc1ccc2c(=O)oc(N(C)C)nc2c1`, 94%; with `CN(C)CCN=c1cc(-c2ccccc2)oc2ccc(Cl)cc12`, 102%.
As for `O=C(/C=C/c1ccc(Cl)c([N+](=O)[O-])c1)c1cccnc1`, the GTP binding activity (% of control) was 78% (active).
For the compound `COc1cc(/C=N/NC(=S)Nc2cccnc2)cc(OC)c1O`, the GTP binding activity (% of control) is 77% (active).
Under `COC(=O)Cn1cc(/C=C/[N+](=O)[O-])c2ccccc21` stands 93%.
As for `CCCCCN1CC(O)=C(c2nc(-c3ccc(Cl)cc3)cs2)C1=N`, the GTP binding activity (% of control) is 135% [activator] (active).
On to `O=C(O)COc1ccc(/C=N/O)cc1Br`, for which the GTP binding activity (% of control) is 92%.
For `O=C(OCC(=O)c1cccs1)c1ccc([N+](=O)[O-])o1`, the GTP binding activity (% of control) was 99%.
Take `CC(=O)NC(Cc1ccc(F)c(F)c1)C(=O)NC1CCN(C(=O)c2ccc(C)cc2)CC1` (stereo not given): the GTP binding activity (% of control) was 103%.
On to `CC(NC(=O)COC(=O)c1ccc2c(c1)OCO2)c1ccccc1` (stereo not given), for which the GTP binding activity (% of control) was 101%.
Consider `COc1ccc(NC(=O)c2ccccc2[N+](=O)[O-])cc1OC`, for which the GTP binding activity (% of control) was 105%.
Under `O=C(c1ccc(F)cc1)N1CCCC(c2nc(-c3cccs3)no2)C1` (stereo not given) stands 99%; under `COC(=O)C1=C(C)NC(=O)/C1=C/c1ccc(CNS(=O)(=O)c2ccc(C)cc2)o1`, 100%; under `CCn1cc(C(=O)Nc2cc(C)ccc2C)c(=O)c2ccc(C)nc21`, 100%.
With `O=C(NCCCN1CCOCC1)c1ccc(N2CCCC2)c([N+](=O)[O-])c1`, the GTP binding activity (% of control) was 99%.
Turning to `CC(C)C(C)(C#N)NC(=O)CSc1nncn1-c1ccccc1` (stereo not given), the GTP binding activity (% of control) was 104%.
As to `COc1ccc(OC)c(NC(=O)CN(Cc2ccc(Cl)cc2)S(C)(=O)=O)c1`, the GTP binding activity (% of control) was 97%.
Turning to `Cn1ncc(N2CCN(S(=O)(=O)c3ccc(Br)cc3)CC2)c(Cl)c1=O`, the GTP binding activity (% of control) was 99%.
Take `CCN(CC(=O)NCc1cccs1)C(=O)c1ccccc1F`: the GTP binding activity (% of control) is 98%.
With `Oc1ccccc1N1CCN(C(=S)NCc2ccccc2)CC1` the figure was 103%.
As to `Nc1[nH]c(=S)nc2nc(-c3ccccc3)c(-c3ccccc3)nc12`, the GTP binding activity (% of control) was 79% (active).
With `COC(=O)c1cc2nc(-c3ccccc3)cc(C(F)(F)F)n2n1` the figure was 99%; with `O=C(NCc1ccco1)c1nn2cccnc2c1Cl`, 99%; with `CCc1ccccc1NC(=O)CN(c1ccc(OC)cc1OC)S(=O)(=O)c1ccccc1[N+](=O)[O-]`, 100%.
Take `CCC1CO/C(=C(\C(=C(Cl)Cl)N2CCOCC2)[N+](=O)[O-])N1` (stereo not given): the GTP binding activity (% of control) is 101%.
In the case of `CNc1[nH]ncc1[N+](=O)[O-]`, the GTP binding activity (% of control) is 95%.
On to `CC(C)(C)c1ccc(C(=O)CSc2ncn[nH]2)cc1`, for which the GTP binding activity (% of control) was 105%.
Under `Cc1cc(NC(=O)CN2C(=O)NC(CCc3ccccc3)C2=O)no1` (stereo not given) stands 100%; under `COc1cccc(CN(C)CC(=O)NCc2ccccc2Cl)c1OC`, 98%.
As for `O=C(O)CC(SCC(=O)Nc1ccc(Br)cc1)C(=O)O` (stereo not given), the GTP binding activity (% of control) is 96%.
Under `Cc1ccc(C(=O)CS(C)(=O)=O)cc1` stands 101%; under `CCn1c(CSc2nc(C)cc(C)n2)nnc1SCC(N)=O`, 95%; under `CC1(C)OC(=O)C(=CNC(CO)C(=O)O)C(=O)O1` (stereo not given), 100%.
Turning to `O=C(CNC(=O)c1cc(=O)[nH]c2ccccc12)Nc1ccc(F)c(F)c1`, the GTP binding activity (% of control) was 97%.
For the compound `Cn1c(=NC(=O)c2ccc3c(c2)OCCO3)sc2cc(S(C)(=O)=O)ccc21`, the GTP binding activity (% of control) was 100%.
Under `Cc1cccc(NC(=S)NC23CN4CN(CN(C4)C2)C3)c1` stands 99%; under `O=C(/C=C/c1ccc(Cl)cc1Cl)c1cccnc1`, 92%; under `O=C(NCCCn1ccnc1)C(=O)c1cn(CC(=O)N2CCCCCC2)c2ccccc12`, 100%.
For `CC(C)NC(=O)c1ccc(Cl)cc1Cl`, the GTP binding activity (% of control) was 103%.
On to `O=C(NCC(=O)N(CC1CCCO1)C(C(=O)NC1CCCCC1)c1ccccc1)c1ccco1` (stereo not given), for which the GTP binding activity (% of control) is 103%.
With `Cc1cccc(NC(=O)CSc2nc3[nH]ncc3c(=O)[nH]2)c1` the figure was 97%.
Under `COc1cc(/C=N/Nc2ccc(C)cc2)cc(Br)c1O` stands 97%.
`COC(=O)CC1=NN(c2ccccc2)C(=O)C1`: the GTP binding activity (% of control) is 101%.
Under `CC(=O)NCCC(=O)Nc1cc(S(=O)(=O)N2CCOCC2)ccc1N1CCOCC1` stands 100%; under `CN(c1ccc(OCC(=O)OCC(=O)Nc2cccc([N+](=O)[O-])c2)cc1)S(=O)(=O)c1ccc(F)cc1`, 101%.
With `COc1ccc(NC(=O)N2CCCC(c3nc(-c4ccc(F)cc4)no3)C2)cc1` (stereo not given), the GTP binding activity (% of control) is 103%.
As to `CCC(CC)c1nnc(NC(=O)c2nn(C)c(=O)c3ccccc23)s1`, the GTP binding activity (% of control) was 96%.
With `CC1CCC2(CC1)NC(=O)N(Cc1nnc(-c3cccs3)o1)C2=O` (stereo not given) the figure was 94%; with `CCOC(=O)Cc1ncccc1C(=O)Nc1ccc(OC)cc1`, 100%; with `CC1=C(C(=O)N(C)C)C(c2ccccc2OC(F)F)NC(=O)N1` (stereo not given), 101%.
Under `Cn1cnnc1SCc1nnc(-c2ccccc2Br)o1` stands 87%; under `COc1ccc(C2(CNC(=O)Cc3ccc(OC)c(OC)c3)CCCC2)cc1`, 97%.
Take `CN(C(=O)COc1ncnc2c1cnn2-c1ccccc1)C1CCCCC1`: the GTP binding activity (% of control) is 102%.
As for `CC/C(O)=C1\C(=O)CC(C)(C)CC1=NCCc1nc2ccccc2[nH]1`, the GTP binding activity (% of control) was 106%.
For `Cc1ccc(OCC(=O)NC(C)c2ccccc2)c([N+](=O)[O-])n1` (stereo not given), the GTP binding activity (% of control) is 98%.
Under `COc1ccc2ccccc2c1CNc1nnnn1C` stands 93%; under `O=C(NNC(=S)Nc1ccccc1)c1cccc(S(=O)(=O)N2CCOCC2)c1`, 96%; under `Cc1ccc(SC(CC(=O)c2ccc(C(C)(C)C)cc2)C(=O)O)cc1` (stereo not given), 79% (active).
`COc1ccc(N2CCN(C(=O)C3CCN(S(=O)(=O)c4ccc(C)cc4)CC3)CC2)cc1`: the GTP binding activity (% of control) is 101%.
For the compound `COc1cc2c(cc1OC)CC1(CCCCC1)N=C2`, the GTP binding activity (% of control) is 102%.
With `O=C(/C=C/c1ccccc1Cl)Nc1ccc(S(=O)(=O)Nc2ncccn2)cc1`, the GTP binding activity (% of control) was 100%.
With `N/C(=N\OC(=O)c1ccc2c(c1)OCO2)c1ccc(Br)cc1` the figure was 94%; with `O=C(O)/C=C/c1cn(Cc2ccccc2)nc1-c1cccs1`, 157% [activator] (active).
Consider `COc1cc(C(=S)NCc2ccccc2)cc(Br)c1O`, for which the GTP binding activity (% of control) is 79% (active).
